Compounds with a hit are over-represented: about 5.2% of the library has one in this group of screens.
IDH1 R132H inh – qHTS for Inhibitors of mutant isocitrate dehydrogenase 1 (IDH1): qHTS | Isocitrate dehydrogenase [NADP] cytoplasmic (Homo sapiens), O75874 | IDH1-R132H enzyme, NADPH consumption, diaphorase/resazurin fluorescence | Potency, µM (series often up to 76.6 µM), for inactives: at the highest dose activity change, negative = inhibition, actives largely listed as inhibitors | actives 0.093% (n = 390,000) | AID 602179, 2012; also: nearly all actives have a fitted effect of over 65% in size
Target sequence (O75874 whole entry R132H, stated change not applied): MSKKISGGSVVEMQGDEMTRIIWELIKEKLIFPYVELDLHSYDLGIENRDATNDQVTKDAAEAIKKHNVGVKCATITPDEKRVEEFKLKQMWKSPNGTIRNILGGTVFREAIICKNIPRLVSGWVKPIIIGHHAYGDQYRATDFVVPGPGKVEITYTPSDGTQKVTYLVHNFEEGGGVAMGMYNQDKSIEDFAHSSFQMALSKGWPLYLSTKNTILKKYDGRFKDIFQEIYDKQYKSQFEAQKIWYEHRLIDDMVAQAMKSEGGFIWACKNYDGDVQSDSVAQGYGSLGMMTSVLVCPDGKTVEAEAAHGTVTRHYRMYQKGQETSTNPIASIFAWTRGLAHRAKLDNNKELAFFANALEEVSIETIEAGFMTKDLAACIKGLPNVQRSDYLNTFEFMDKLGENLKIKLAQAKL
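IDH1-R132H (0.5 ug/mL) preincubated 30 min with compound, then NADPH (0.016 mM) and alpha-KG (2 mM) added; 80 min at RT, pH 7.5. Remaining NADPH coupled via diaphorase/resazurin to fluorescence (540/590 nm); concentration-response curves normalized to no-enzyme control.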
TrxR1 inh – qHTS Assay for Inhibitors of Mammalian Selenoprotein Thioredoxin Reductase 1 (TrxR1): qHTS. actives 1% (n = 390,000). Potency, µM (doses to about 114 µM), without a hit: at the highest dose activity change, negative = inhibition, most hits filed as inhibitors. recombinant rTrxR1, NADPH fluorescence consumption, selenite substrate; also: nearly all actives have a fitted effect of over 65% in size
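Rat TrxR1 (90 nM in the dispensed reagent) was pre-reduced with 400 uM NADPH for 5 min at room temperature, then incubated with compound for 15 min. After 400 uM selenite was added, NADPH fluorescence (Ex 340/Em 450 nm) was followed for 8 min.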
PLK1 PBD inh – qHTS for Inhibitors of PLK1-PDB (polo-like kinase 1 - polo-box domain): Primary Screen; Serine/threonine-protein kinase PLK1 (Homo sapiens), P53350; Plk1 PBD binding of FITC phosphopeptide, fluorescence polarization; Potency, µM, for inactives: max response, negative = inhibition, most hits filed as inhibitors; actives 2.8% (n = 360,000); AID 720504, 2013; also: series mostly up to about 57 µM; nearly all actives have a fitted effect of over 65% in size
VDR inhibitor – Inhibitors of the vitamin D receptor (VDR): qHTS | Vitamin D3 receptor (Homo sapiens), P11473 | VDR-SRC2-3 peptide fluorescence polarization, 2 h | Potency, µM, for the others: max response, negative = inhibition, most hits filed as inhibitors | actives 0.93% (n = 400,000) | AID 504847, 2011
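FP read-out; VDR + SRC2-3 coactivator peptide; 23 nl compound by pintool; 2 h RT incubation; reagents held at 4 deg C, protected from light.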
TrxR1 substrate – qHTS Assay for Substrates of Mammalian Selenoprotein Thioredoxin Reductase 1 (TrxR1): qHTS | Thioredoxin reductase 1, cytoplasmic (Rattus norvegicus), O89049 | purified TrxR1 substrate turnover, NADPH consumption readout | Potency, µM (highest dose often 114 µM), for inactives: at the highest dose activity change, negative = substrate turnover | actives 0.01% (n = 390,000) | AID 588456, 2011; also: nearly all actives have a fitted effect of over 50% in size
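Rat TrxR1, dispensed at 90 nM, was prereduced with 400 uM NADPH (final) for 5 min at ~22 deg C, then incubated with compound 15 min before 400 uM selenite. A first-read NADPH fluorescence drop versus no-compound background flagged substrates.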
Sfp PPTase inh – qHTS Assay for Inhibitors of Bacillus subtilis Sfp phosphopantetheinyl transferase (PPTase); 4'-phosphopantetheinyl transferase ffp (Bacillus subtilis), Q9F4F7; actives 3.5% (n = 310,000); Potency, µM, for the others: largest response in the series, negative = inhibition, actives largely listed as inhibitors; Biochemical Sfp PPTase activity, qHTS;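 also: the enzyme is Sfp with the accession as filed and its product quenches rhodamine fluorescence; 0% = enzyme reaction without inhibitor and -100% = no enzyme wells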
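Fluorescence-quenching assay with 15 nM Sfp, 5 uM rhodamine-CoA and 12.5 uM BHQ-2-labelled ybbR peptide in pH 7.6 Hepes/MgCl2 buffer. Enzyme was pre-incubated with compound for 15 min at room temperature. Rate was taken from the 30-min fluorescence change (525/598 nm).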
* = called active by the depositor; ? = inconclusive; . = no result shown; [ ] = another dose, or the depositor's remark. Calls follow the shape of the dose curve; as a rule, active = well fitted curve in the direction sought with a large enough effect; inconclusive = small, poorly fitted or top-dose-only effect, or another doubt; inactive = no such curve, though single readings can be large; an effect the other way counts as inactive or inconclusive. Unless noted, % is scaled to controls: 0 for no effect and ±100 for the full control effect; potency is read from the fitted curve at half-maximal effect.

SMILES | IDH1 R132H inh | TrxR1 inh | PLK1 PBD inh | VDR inhibitor | TrxR1 substrate | Sfp PPTase inh
COc1ccc(-c2cc3nc(C)c(CCC(=O)NC4CCCCC4)c(C)n3n2)c(OC)c1 | -5% | 33% | . | 1% | 38% | .
COCCCN1CCc2[nH]c(=S)[nH]c(=O)c2C1 | 5% | -23% | -13% | ? | -8% | 50µM*
CN1CCN(C2=Cc3ccccc3Sc3cc(F)c(F)cc32)CC1 | 10% | -17% | -9% | 9% | -13% | 79µM*
Cn1ccnc1Sc1cc(NCCCO)c([N+](=O)[O-])c2nonc12 | 5% | ? | 3µM* | 20µM* | 9%[57.1 µM] | ?
CC1Nc2ncnc(N3CCc4ccccc4C3)c2N(Cc2ccccc2)C1=O (stereo not drawn) | . | . | 0% | . | . | .
Clc1ccc(C2NCCc3sccc32)cc1 (stereo not drawn) | 13% | 13%[57.1 µM] | -16% | -15% | 5%[57.1 µM] | -10%
O=C(NC(=S)Nc1ccccc1C(=O)O)c1ccc2ccccc2c1 | 2% | -23% | ? | -26% | 7% | 45µM*
CC(=O)N1CCC2(CC1)CCN(C(=O)Nc1cccc(F)c1)CC2 | . | . | . | ? | . | -13%
CCOC(=O)C1(C)NC(c2ccccc2F)C2C(=O)N(c3cccc(C(C)=O)c3)C(=O)C21 (stereo not drawn) | -2% | -9% | 3.8µM* | 25µM* | -7% | 7%
Cc1ccc(NC(=O)COC(=O)c2ccc(S(=O)(=O)NCc3ccco3)cc2)cc1 | 7% | 15% | -6% | -9% | -1% | .
C/C(=C\c1cc2ccccc2o1)C1Nc2cccc3cccc(c23)N1 | . | ? | . | -23% | -1% | .
OCC1OC(Oc2c[nH]c3ccccc23)C(O)C(O)C1O (stereo not drawn) | -14% | 10% | ? | ? | 3% | .
COc1ccc(/C=N/NC(=O)c2nn(-c3ccc(Cl)cc3)c(=O)c3c(N)scc23)cc1 | 0% | -2% | -18% | ? | -6% | -27%
CC(=O)OCC1=C(C(=O)O)N2C(=O)[C@@H](NC(=O)Cc3cccs3)[C@@H]2SC1 | . | . | . | -4% | . | -5%
CCC(C(=O)Nc1nnc2n1CCS2)c1ccccc1 (stereo not drawn) | -13% | 24%[57.1 µM] | . | 4% | 2%[57.1 µM] | .
O=C(NC1CCCC1)C(c1ccncc1)N(Cc1ccco1)C(=O)c1ccc(-c2ccccc2)[nH]1 (stereo not drawn) | -8% | -61% | -22% | ? | 3%[57.1 µM] | ?
CN(Cc1ccco1)c1ccnc(-c2ccoc2)n1 | . | . | . | 45µM* | . | 50µM*
CC[n+]1c(/C=C/C=C2/N(C)c3ccccc3C2(C)C)sc2ccccc21 | . | 8%[57.1 µM] | . | 35µM* | 8%[57.1 µM] | .
O=C(Nc1nc(=O)n(C(=O)C2CC2)s1)c1ccccc1 | 5% | -18% | -5% | 50µM* | -10% | -6%
C=CCN(CC=C)C(=S)Nc1ccc2nsnc2c1 | 1% | -3%[57.1 µM] | -7% | -21% | -7% | 13µM*
Cc1ccc(NC(=O)CN2C(=O)S/C(=C\c3ccc(-c4cccc(C(=O)O)c4C)o3)C2=O)cc1C | -22% | -36% | 19µM* | -19% | -2%[57.1 µM] | 45µM*
Cn1c(O)c(N=Nc2ccccc2)c2ccccc21 | 1% | -15% | ? | -12% | -16% | 50µM*
COc1ccc2[nH]c(=O)c(CN(Cc3ccccc3)Cc3nnnn3CC3CCCO3)cc2c1 (stereo not drawn) | 1% | 24% | -12% | 16% | 23% | -2%
CCOc1ccccc1/C=C/C(=O)c1ccc(Cl)cc1 | 5% | -4% | -9% | ? | -3% | -5%
CC(=O)c1ccc(N=Nc2ccc(N(C)C)cc2)cc1 | 5% | 1% | -20% | 14% | -10% | -3%
SMILES | IDH1 R132H inh | TrxR1 inh | PLK1 PBD inh | VDR inhibitor | TrxR1 substrate | Sfp PPTase inh
CCCc1cc(C(=O)Nc2sc3c(c2C#N)CCC3)no1 | 7% | 11%[57.1 µM] | 19µM* | 71µM* | 9%[57.1 µM] | 50µM*
Cc1ccc2oc(-c3ccc(C)c(NC(=O)COc4ccc(Cl)cc4C)c3)nc2c1 | . | 19% | . | . | 3% | .
O=C(C[n+]1ccccc1)c1ccc(I)cc1 | . | 10% | . | . | 2% | .
O=C1NC(=O)/C(=C/c2ccc(-c3cccc([N+](=O)[O-])c3)o2)S1 | -3% | 19%[57.1 µM] | ? | -2% | 15%[57.1 µM] | 89µM*
COc1ccc(CCNCc2c(C(=O)O)c(C)n(Cc3cccc(Cl)c3)c2C)c(OC)c1OC | 0% | 12% | . | 11% | 2% | .
CCOC(=O)N1CCC(NC(=O)c2cnn3c2NC(c2ccco2)CC3C(F)(F)F)CC1 (stereo not drawn) | -1% | ? | -8% | -10% | 4% | 56µM*
CCOc1ccc(N2C(=O)CC(NCC#N)C2=O)cc1 (stereo not drawn) | -7% | 22µM* | ? | -6% | 3% | 56µM*
Cc1ccc(NC(=O)Cn2c(=O)n(Cc3ccccc3)c(=O)c3sc4ccccc4c32)cc1 | -5% | 9% | . | 6% | 0% | .
CCOc1ccc2nc3cc(N)ccc3c(N)c2c1 | . | . | . | 13µM* | . | -26%
CC(C)[C@H](NC(=O)c1ccco1)C(=O)Nc1ccc(N2CCCCCC2)cc1 | -3% | . | 7% | . | . | .
Cc1[nH]c2ccccc2c1/C=N/Nc1nncn1N | 21% | -27% | -10% | -8% | -13% | 8.9µM*
O=c1nc(N/N=C/c2ccccn2)cn[nH]1 | 0% | -12% | 5% | 7% | -7% | 23%
CCN(C(=O)C(=O)c1c(C)[nH]c2ccccc12)c1ccccc1 | . | 9% | . | . | 3% | .
Cc1ccccc1Nc1cc(C(=O)NCC2CCCO2)c2ccccc2n1 (stereo not drawn) | -3% | -7% | 11µM* | ? | -6% | 13%
CN1CCN(Cc2nc3ccccc3c(=O)n2Cc2nc(-c3ccc([N+](=O)[O-])cc3)cs2)CC1 | 7% | -6% | 30µM* | -13% | -5% | -16%
Cc1cccc(NC(=O)CN2C(=O)N/C(=C/c3ccc(C)s3)C2=O)c1 | -1% | -12% | 19% | -9% | -12% | -20%

Compound activity: PubChem, National Center for Advancing Translational Sciences (NCATS)
